From PubChem BioAssay
Active and inactive are the calls of the source.

Legend:
[1] = small molecules captured by biotinylated probe aFSTL3 – biochemical, small-molecule microarray, fluorescence 635/667, stem cell growth factor project, primary screen (AID 1064); conditions: higher = more signal;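 also: measures binding of the biotinylated anti-FSTL3 antibody to printed compounds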
[2] = binders from COS7 lysate, DM2A8 probe, primary screen, torsin A project, cell lysate, small-molecule microarray, fluorescence 635/667 (AID 1065); conditions: higher = more signal, COS7 lysate expressing mutant human TOR1A
[3] = small molecules captured by biotinylated probe aFGF2 – biochemical, small-molecule microarray, fluorescence 635/667, stem cell growth factor project, primary screen (AID 1067); conditions: higher = more signal;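 also: measures binding of biotinylated aFGF2 protein to printed compounds on slides; z-score merges feature fluorescence and signal-to-noise across triplicate slides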
[4] = small molecules captured by biotinylated probe aFGF10 – biochemical, small-molecule microarray, fluorescence 635/667, stem cell growth factor project, primary screen (AID 1071); conditions: higher = more signal;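 also: score merges 667 nm spot intensity and signal to noise from triplicate slides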
[5] = target: Neurogenic locus notch homolog protein 2 (Homo sapiens) (UniProt Q04721); experiment: small molecules binding Notch2 protein – biochemical, small-molecule microarray, 635 nm fluorescence, stem cell growth factors, primary screen (AID 1073); conditions: higher = more signal
Chain of Neurogenic locus notch homolog protein 2 (Homo sapiens) (Q04721 whole entry, looked up, canonical isoform): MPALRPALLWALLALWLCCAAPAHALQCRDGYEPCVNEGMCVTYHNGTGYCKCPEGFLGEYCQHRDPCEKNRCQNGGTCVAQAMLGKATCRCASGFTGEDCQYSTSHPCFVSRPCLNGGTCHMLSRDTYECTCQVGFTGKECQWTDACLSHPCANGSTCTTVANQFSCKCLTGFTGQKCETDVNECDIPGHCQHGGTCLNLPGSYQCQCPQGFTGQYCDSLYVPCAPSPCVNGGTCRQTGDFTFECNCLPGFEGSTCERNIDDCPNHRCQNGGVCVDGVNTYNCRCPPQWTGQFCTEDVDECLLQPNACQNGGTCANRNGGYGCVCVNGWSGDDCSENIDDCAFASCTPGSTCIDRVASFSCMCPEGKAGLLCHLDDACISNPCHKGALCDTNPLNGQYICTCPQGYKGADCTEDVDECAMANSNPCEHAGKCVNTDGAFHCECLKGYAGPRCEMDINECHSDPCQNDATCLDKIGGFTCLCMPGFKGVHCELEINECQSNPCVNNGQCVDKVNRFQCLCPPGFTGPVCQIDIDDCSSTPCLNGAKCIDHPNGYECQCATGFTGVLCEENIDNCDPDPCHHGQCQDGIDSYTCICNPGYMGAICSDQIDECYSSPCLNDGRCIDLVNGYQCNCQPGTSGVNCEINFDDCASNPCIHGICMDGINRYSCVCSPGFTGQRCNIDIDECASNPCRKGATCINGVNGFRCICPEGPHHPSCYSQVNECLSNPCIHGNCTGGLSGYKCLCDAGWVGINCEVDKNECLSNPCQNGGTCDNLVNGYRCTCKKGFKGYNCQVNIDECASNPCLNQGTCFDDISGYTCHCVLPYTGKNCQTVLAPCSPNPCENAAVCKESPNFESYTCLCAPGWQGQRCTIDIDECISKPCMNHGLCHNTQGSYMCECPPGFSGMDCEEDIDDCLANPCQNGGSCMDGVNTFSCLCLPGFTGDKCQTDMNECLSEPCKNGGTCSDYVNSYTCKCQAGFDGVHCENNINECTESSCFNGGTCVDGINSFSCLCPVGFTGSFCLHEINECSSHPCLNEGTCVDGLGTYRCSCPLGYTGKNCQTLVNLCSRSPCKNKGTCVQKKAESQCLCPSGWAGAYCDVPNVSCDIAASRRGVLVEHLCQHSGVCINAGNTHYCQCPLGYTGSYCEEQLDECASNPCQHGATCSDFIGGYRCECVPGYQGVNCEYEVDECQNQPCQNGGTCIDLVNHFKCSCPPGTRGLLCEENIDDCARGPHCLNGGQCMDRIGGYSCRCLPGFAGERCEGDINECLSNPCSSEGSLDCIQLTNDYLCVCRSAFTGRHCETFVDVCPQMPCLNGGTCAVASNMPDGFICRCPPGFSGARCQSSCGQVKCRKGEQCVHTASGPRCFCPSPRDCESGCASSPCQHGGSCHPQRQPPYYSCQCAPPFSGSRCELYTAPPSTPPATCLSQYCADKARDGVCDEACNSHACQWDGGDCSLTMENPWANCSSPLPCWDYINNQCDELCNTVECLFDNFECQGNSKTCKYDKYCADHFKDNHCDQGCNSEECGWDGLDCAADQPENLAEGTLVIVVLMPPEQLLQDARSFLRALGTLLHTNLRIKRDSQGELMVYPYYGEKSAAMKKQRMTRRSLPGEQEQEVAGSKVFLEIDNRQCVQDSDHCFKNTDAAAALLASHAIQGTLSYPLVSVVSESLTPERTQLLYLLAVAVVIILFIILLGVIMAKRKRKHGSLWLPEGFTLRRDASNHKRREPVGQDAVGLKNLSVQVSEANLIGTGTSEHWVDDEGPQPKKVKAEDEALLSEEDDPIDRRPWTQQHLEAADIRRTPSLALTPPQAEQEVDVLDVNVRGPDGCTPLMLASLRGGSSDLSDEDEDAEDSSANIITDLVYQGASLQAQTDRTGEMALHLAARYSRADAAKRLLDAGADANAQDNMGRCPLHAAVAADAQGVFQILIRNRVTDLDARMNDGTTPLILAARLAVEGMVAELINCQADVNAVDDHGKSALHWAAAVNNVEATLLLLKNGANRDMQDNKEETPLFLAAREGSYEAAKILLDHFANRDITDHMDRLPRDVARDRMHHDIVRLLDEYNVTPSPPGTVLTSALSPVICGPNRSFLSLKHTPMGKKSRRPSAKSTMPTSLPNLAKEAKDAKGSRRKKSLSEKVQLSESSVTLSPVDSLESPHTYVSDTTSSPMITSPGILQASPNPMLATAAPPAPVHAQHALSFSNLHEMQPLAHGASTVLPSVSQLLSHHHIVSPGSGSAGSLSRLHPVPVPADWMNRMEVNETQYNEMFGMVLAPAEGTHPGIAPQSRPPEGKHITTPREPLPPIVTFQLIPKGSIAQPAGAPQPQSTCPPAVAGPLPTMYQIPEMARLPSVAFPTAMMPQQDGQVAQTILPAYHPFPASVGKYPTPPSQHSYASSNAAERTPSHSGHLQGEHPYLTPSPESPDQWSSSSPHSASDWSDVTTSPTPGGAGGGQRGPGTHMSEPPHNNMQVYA

[6] = target: Pro-neuregulin-1, membrane-bound isoform (Homo sapiens) (UniProt Q02297); experiment: small molecules binding neuregulin-1 protein – biochemical, small-molecule microarray, fluorescence 635/667, psychiatric disease protein project, primary screen (AID 1075); conditions: NRG1 binding, 635 nm fluorescence, higher = more signal;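 also: score combines 667 nm spot fluorescence with signal to noise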
Chain of Pro-neuregulin-1, membrane-bound isoform (Homo sapiens) (Q02297 whole entry, looked up, the tested form may be a part, canonical isoform): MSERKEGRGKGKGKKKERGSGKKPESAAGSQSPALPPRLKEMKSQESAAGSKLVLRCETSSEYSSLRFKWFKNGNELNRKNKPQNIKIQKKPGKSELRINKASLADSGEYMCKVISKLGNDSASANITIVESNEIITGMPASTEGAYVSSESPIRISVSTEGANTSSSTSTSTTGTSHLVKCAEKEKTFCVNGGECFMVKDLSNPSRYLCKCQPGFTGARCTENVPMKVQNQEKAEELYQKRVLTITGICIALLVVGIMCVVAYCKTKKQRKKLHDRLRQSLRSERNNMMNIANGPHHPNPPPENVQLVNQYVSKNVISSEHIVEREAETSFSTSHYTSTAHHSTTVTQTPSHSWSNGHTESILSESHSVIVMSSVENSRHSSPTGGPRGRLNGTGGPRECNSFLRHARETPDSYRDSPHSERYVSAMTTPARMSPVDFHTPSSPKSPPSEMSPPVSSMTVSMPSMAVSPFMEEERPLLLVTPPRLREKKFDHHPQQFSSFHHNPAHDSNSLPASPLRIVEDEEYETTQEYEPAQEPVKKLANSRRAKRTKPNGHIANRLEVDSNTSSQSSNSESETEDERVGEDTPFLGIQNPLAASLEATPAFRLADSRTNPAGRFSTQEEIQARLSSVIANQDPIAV

[7] = tested on: Neuregulin-1 EGF-like domain; experiment: small molecules binding NRG1 EGF domain – biochemical, small-molecule microarray, 635 nm fluorescence, primary screen (AID 1081); conditions: higher = more signal;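 also: binding of the protein to compounds printed on small-molecule microarray slides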
[8] = FRG1 expression reporter modulators in myotubes – cell-based, C2C12 myotubes, firefly/Renilla luciferase, luminescence, FRG1 inhibition for FSHD, primary screen (AID 1084); conditions: FRG1 promoter luciferase, higher = more signal, called active from +8 up or from −8 down
[9] = small molecules captured by biotinylated probe aFST – biochemical, small-molecule microarray, fluorescence 635/667, stem cell growth factor project, primary screen (AID 1086); conditions: higher = more signal;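 also: score merges 667 nm fluorescence with signal-to-noise of each printed compound spot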
[10] = binders of probe aHhip on microarray, primary screen, stem cell growth factor project, biochemical, small-molecule microarray, fluorescence 635/667 (AID 1087); conditions: higher = more signal;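 also: score merges spot fluorescence at 667nm with spot signal to noise ratio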

| SMILES | composite z-score [1] | composite z-score [2] | composite z-score [3] | composite z-score [4] | composite z-score [5] | composite z-score [6] | composite z-score [7] | z-score [8] | composite z-score [9] | composite z-score [10] |
| --- | --- | --- | --- | --- | --- | --- | --- | --- | --- | --- |
| CO[C@H]1COC(=O)CC=C[C@H](C)[C@@H](NS(=O)(=O)c2ccc(C)cc2)COC(=O)CC=C[C@@H]1C | -0.599 | 0.871 | -0.134 | 0.339 | 0.381 | -0.425 | -0.377 | -1.15 (inactive) | -0.197 | -0.0994 |
| COCCCNC(=O)[C@@]1(C)c2ccccc2C(=O)N(Cc2ccc(OC(F)(F)F)cc2)[C@H]1c1ccc(CO)cc1 | 0.729 | -0.255 | -0.116 | -0.0476 | -0.505 | 0.785 | 1.45 | -2.6 (inactive) | 0.153 | 0.213 |
| COCCOC(=O)N1C(=O)[C@@]2(c3cc(C#Cc4ccc(OC)cc4)ccc31)[C@H](C(=O)N1CCN(c3ncccn3)CC1)[C@H]1C(=O)O[C@H](c3ccccc3)[C@H](c3ccccc3)N1[C@@H]2c1ccc(OCCO)cc1 | 0.367 | -0.473 | -0.006 | 0.3 | 1.35 | 0.458 | 0.703 | 0.726 (inactive) | 0.383 | 0.28 |
| CC(=O)OC[C@H]1O[C@H](C#CCCCc2ccccc2)C=C[C@@H]1OC(C)=O | -0.0129 | 0.105 | -0.083 | 0.73 | 0.2 | 0.505 | 0.765 | -0.13 (inactive) | -0.206 | 0.351 |
| CC(=O)OC[C@H]1O[C@@H](ON=C(C)CCN2CCc3nc(-c4ccccc4)c(-c4ccccc4)cc3C2)[C@H](OC(C)=O)[C@@H](OC(C)=O)[C@@H]1OC(C)=O | -0.209 | 0.217 | -0.213 | 0.958 | 1.11 | 0.817 | 0.992 | 0.66 (inactive) | 0.473 | 0.21 |
| O=C1[C@H]2[C@H]3[C@H](O)[C@H](O)CC(=NOCc4ccccc4)[C@H]3CC[C@H]2C(=O)N1c1cccc(Oc2ccccc2)c1 | -0.602 | 0.154 | -0.052 | 0.919 | 0.554 | 0.391 | 1.16 | 0.335 (inactive) | 0.4 | 0.0053 |
| COc1ccc(O[C@H]2C=C[C@@H](c3ccccc3)O[C@@H]2COC(=O)N2CCCCC2)cc1 | -0.0055 | 0.38 | -0.0493 | -0.479 | -0.701 | -0.578 | -0.77 | -0.216 (inactive) | -0.0007 | -0.171 |
| C=C(/C(=C/C[C@H](OC(=O)c1ccncc1)c1ccc(OCCO)cc1)c1cnc2ccccc2c1)C(C)C | -0.185 | 0.727 | -0.047 | 1.09 | 1.29 | 0.7 | 1.13 | 1.66 (inactive) | 0.552 | -0.0296 |
| CC(C)(C)N1CC=CC23O[C@@H]4C=CCCOC(=O)C4[C@H]2C(=O)N(CCCCCO)[C@@H]3C1=O (stereo not given in full) | -0.0873 | 1.48 | -0.183 | 0.448 | 0.366 | -0.0196 | 1.28 | -0.85 (inactive) | -0.443 | 0.0156 |
| CO[C@@H]1COC(=O)CC=C[C@@H](C)[C@@H]2C=C[C@@H](O)[C@@H](COC(=O)CC=C[C@H]1C)O2 | -0.42 | 1.08 | -0.0861 | -0.251 | -0.716 | -0.688 | -0.523 | -0.969 (inactive) | -0.176 | -0.16 |
| COc1ccc(-c2nc3c(c4c2C[C@H](C)OC4)CN(CCC(C)C)CC3)cc1 | -0.256 | 0.39 | -0.123 | 0.644 | 1.04 | 0.114 | 0.917 | -0.145 (inactive) | 0.414 | -0.189 |
| C=CCOC(=O)[C@H]1[C@@H]2C(=O)O[C@@H](c3ccccc3)[C@@H](c3ccccc3)N2[C@@H](c2ccc(OCCOC(=O)[C@H]3C[C@H]4C(=O)N[C@@H](Cc5ccccc5)C(=O)N4[C@H]3c3ccc(O)cc3)cc2)[C@]12C(=O)Nc1ccccc12 | -0.298 | 0.0087 | -0.0692 | 0.349 | 0.355 | 0.188 | 1.29 | 0.458 (inactive) | 0.276 | -0.109 |
| COC(=O)[C@@H]1CCCN1C(=O)[C@@H](C)CO | -0.527 | 0.431 | -0.137 | 0.467 | 0.693 | 0.346 | 1.03 | 1.66 (inactive) | 0.162 | 0.154 |
| COc1ccc(CCNC(=O)[C@@H]2c3ccccc3C(=O)N(c3ccc(C)cn3)[C@H]2c2ccc(CO)cc2)cc1 | 1.18 | -0.793 | -0.189 | -0.715 | -1.85 | -1.13 | 1.2 | 0.379 (inactive) | -0.57 | -0.0994 |
| CCN1C(=O)[C@H]2[C@H]3[C@H](O)[C@H](O)CC(=NOCc4ccccc4)[C@H]3CC[C@H]2C1=O | -0.5 | 0.391 | -0.116 | 0.611 | 0.262 | -0.0759 | -0.0363 | 0.273 (inactive) | 0.214 | -0.226 |
| C[C@H]1Cc2c(-c3ccccc3)nc3c(c2CO1)CN(CCOc1ccccc1)CC3 | -0.635 | 0.568 | -0.113 | 0.739 | 1.41 | 0.135 | 0.991 | 0.53 (inactive) | 0.307 | -0.0708 |
| O=C1[C@H]2[C@H]3[C@H](O)[C@H](O)CC(=NOC[C@@H](O)COCc4ccco4)[C@@H]3CC[C@H]2C(=O)N1c1ccc(F)cc1F | -0.469 | 1.4 | -0.128 | 0.138 | 0.21 | -0.592 | -0.574 | -0.24 (inactive) | -0.128 | 0.177 |
| CC(C)CON=C1C[C@@H](O)[C@@H](O)[C@@H]2[C@@H]3C(=O)N(Cc4ccccc4)C(=O)[C@@H]3CC[C@@H]12 | -0.404 | 0.129 | -0.141 | 0.256 | 0.455 | -0.344 | 0.211 | 0.166 (inactive) | -0.313 | -0.199 |
| COC(=O)[C@@]1(Cc2ccc(F)cc2)[C@@H]2C(=CC(=O)[C@H]2CC(=O)C(=O)N(C)C)CN1C(=O)c1ccccc1 | 0.581 | -0.293 | 0.293 | 0.663 | 1.71 | 1.49 | 1.36 | -0.524 (inactive) | 1.45 | 2.1 |
| O=C1c2ccccc2[C@@]2(Cc3ccccc3N(C3CC3)C2=O)[C@H](c2ccc(CO)cc2)N1Cc1ccccc1C(F)(F)F | 0.748 | -0.686 | -0.0507 | 0.157 | -1.11 | 0.809 | -0.0465 | -0.455 (inactive) | -0.0438 | 0.151 |
| CCOC(=O)NN=C1C[C@@H](O)[C@@H](O)[C@@H]2[C@@H]3C(=O)N(C4CCCCC4)C(=O)[C@@H]3CC[C@H]12 | -0.242 | 0.459 | -0.067 | 0.267 | 0.932 | 0.215 | 0.444 | 0.228 (inactive) | 0.142 | -0.0994 |
